Measured values as given in PubChem BioAssay AID1508622 (National Center for Advancing Translational Sciences (NCATS), 2021).
Activity calls are given as the source filed them. Entries that show only a call come without a potency. Calls come from the whole dose curve; as a rule, active = well fitted activation curve with a large enough effect; inconclusive = small, poorly fitted or top-dose-only effect; inactive = no such curve, though single readings can be large or run the other way.

Assay: Confirmatory qHTS for Identification of Small Molecule Activators of Huntingtin-Antisense Promoter Activity
Summary of the method: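 HEK293 luciferase reporter cells, 2,500/well, cultured 24 h, then exposed to compounds at up to 57.5 uM final for 24 h at 37C. Firefly luciferase luminescence read; normalized to vehicle (0%) and zero RLU (-100%).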
Potency is the fitted concentration of half-maximal effect.

O=C(NCc1ccccc1)C(=O)NCC(c1ccco1)S(=O)(=O)c1ccc(Cl)cc1 (configuration not stated)
Potency: inactive

Cc1ccc(-c2nc3sc(CCNS(=O)(=O)c4cc(F)ccc4F)c(C)n3n2)cc1
Potency: inactive

Cc1ccc(C(Nc2ccccn2)c2ccc3cccnc3c2O)cc1 (configuration not stated)
Potency: inactive

O=C(Nc1nc2cccc(-c3ccc(CN4CCS(=O)(=O)CC4)cc3)n2n1)C1CC1
Potency: 8.49 µM (active)

COc1ccccc1N1CCN(S(=O)(=O)c2ccc(F)c(C(=O)Nc3ccc(Cl)cc3C(F)(F)F)c2)CC1
Potency: inactive

COc1ccc(C(=O)NCC(c2cccnc2)N2CCc3ccccc32)cc1 (configuration not stated)
Potency: inactive

COc1cc2nc(N3CCCN(C)CC3)nc(NC3CCN(Cc4ccccc4)CC3)c2cc1OC
Potency: inactive

CCc1ccc(-n2c(SCC(=O)NC(C)CC)nc3n[nH]c(C)c3c2=N)cc1 (configuration not stated)
Potency: inactive

CCc1cccc(NS(=O)(=O)c2ccc3c(c2)CC(C)N3C(=O)C2CC2)c1 (configuration not stated)
Potency: inactive

CCCSCCCNC(=O)c1cc2n(n1)CCCN(Cc1ccc(C)cc1)C2=O
Potency: inactive

CCOc1ccc(CCNc2ncnc3onc(C)c23)cc1OCC
Potency: inactive

CC(C)c1ccc(NC(=O)C2CCN(c3nc(-c4ccc(C(C)C)cc4)no3)CC2)cc1
Potency: inactive

CCOCCCNC(=O)c1c[nH]c2ccc(S(=O)(=O)N(C)c3ccc(Cl)cc3F)cc2c1=O
Potency: inactive

O=C(C=Cc1ccc(O)cc1)c1ccc(O)cc1O
Potency: inactive

Cc1ccc(-n2ncc3c(N(C)Cc4ccccc4)ncnc32)cc1
Potency: 0.213 µM (active)

CN(C)c1ccc(C(=O)NCCCCCCC(=O)NO)cc1
Potency: 30.1 µM (active)

COc1ccc(CNC(=O)c2ccc3c(c2)CCN3S(=O)(=O)c2ccc(Cl)cc2)cc1
Potency: inactive

CCc1ccc(NC(=O)c2ccc(F)c(S(=O)(=O)N3CCC4(CC3)OCCO4)c2)cc1
Potency: inactive

CCCCN(C)C(=O)C1CCC(CNS(=O)(=O)c2ccc(Cl)cc2)CC1 (configuration not stated)
Potency: inactive

Cc1ccc(C)c(N2CCN(C(=O)CCS(=O)(=O)c3ccc4c(c3)CC(=O)N4C)CC2)c1
Potency: inactive

O=C(Cn1c(=O)oc2cc(S(=O)(=O)N3CCCCC3)ccc21)NCc1ccc(Cl)cc1
Potency: inactive

Cc1cccc(N2CCN(C(=O)C3CCCN(S(=O)(=O)c4ccc5c(c4)oc(=O)n5C)C3)CC2)c1C (configuration not stated)
Potency: inactive

COc1cc(NC(=O)CSc2nc3nc(C)c(Cc4ccc(C)cc4)c(C)n3n2)cc(OC)c1
Potency: inactive

COc1ccc(NC(=O)Cn2c(SCc3ccc(F)cc3)nc3cccnc32)cc1OC
Potency: inactive

O=C1CCCc2cc(S(=O)(=O)NCC3CCC(C(=O)Nc4ccc(Cl)cc4)CC3)ccc2N1 (configuration not stated)
Potency: inactive

Cc1ccc(Cl)cc1-n1ncc2c(NC3CCCCC3)ncnc21
Potency: inactive

Cc1ccc(NC(=O)Cn2cc(S(=O)(=O)Cc3ccccc3)c3ccccc32)cc1C
Potency: inactive
